Screening data as filed in PubChem BioAssay.
Rows were chosen to be rich in hits. Some 2.1% of all compounds tested hit in one or more screens of this group.
ROS inducer: ROS inducers in U2OS cancer cells, primary screen, cell-based, H2DCF-DA fluorescence. 2% of 46,000 active. ROS induction (% of piperlongumine), % at 10 µM. U2OS ROS induction; in the data active means ROS induction above about 79%, passing the limit was not always enough;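 further: 0% = DMSO vehicle median and 100% = reference compound median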
YB-1 expression: inhibitors of YB-1 gene expression, primary screen, cell-based, fluorescence | U2OS, qRT-PCR YB-1 vs CDIP delta delta Cp, 16 h; hits give high values; zero = DMSO, each unit about twofold | delta delta Cp (YB-1 minus CDIP) (test concentration not listed) | 0.37% of 30,000 active;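 active means delta delta Cp rounded down to an integer at or above 3, about 3 SD of DMSO wells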;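 further: higher means less YB-1 transcript or more CDIP transcript relative to DMSO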
The depositor's hits bear a star; . = not tested or not shown.

SMILES	ROS inducer	YB-1 expression
C[C@@H]1CN([C@H](C)CO)C(=O)Cc2cc(NC(=O)CCCCCC(=O)Nc3ccccc3N)ccc2O[C@@H]1CN(C)Cc1ccncc1	-1	-0.24
C[C@H]1CN([C@@H](C)CO)C(=O)c2cccc(NC(=O)CCCCCC(=O)Nc3ccccc3N)c2O[C@@H]1CN(C)Cc1ccc2c(c1)OCO2	108*	0.02
C[C@H](CO)N1C[C@H](C)[C@H](CN(C)Cc2ccc3c(c2)OCO3)Oc2ccc(NC(=O)CCCCCC(=O)Nc3ccccc3N)cc2C1=O	-5	0.4
C=C1CCC(O)/C(C)=C\CC(C(C)C)C(OC2OC(COC(C)=O)C(O)C(O)C2O)C1 (stereo not given)	-6	1.3
COC(=O)Cn1ncc2c3ccccc3n(Cc3cc(C)ccc3C)c2c1=O	-8	.
CCOC(=O)c1cnc2c(C(F)(F)F)cccc2c1NCCCN1CCOCC1	113*	.
COc1ccc(OC)c(S(=O)(=O)N(C)CC(=O)N2CCOCC2)c1	-13	.
Cc1ccc(C23CC4CC(CC(C(=O)NC5=NCCS5)(C4)C2)C3)cc1	60	-0.12
C[C@@H]1CN([C@H](C)CO)C(=O)Cc2cc(NS(=O)(=O)c3ccc(F)cc3)ccc2O[C@@H]1CN(C)Cc1ccc2c(c1)OCO2	19	0.23
C[C@H](CO)N1C[C@H](C)[C@H](CN(C)C(=O)Nc2ccc(C(F)(F)F)cc2)Oc2ccc(NC(=O)Nc3ccc4c(c3)OCO4)cc2C1=O	103*	0.36
O=c1ccnc(SCc2ccc(Cl)cc2)[nH]1	49	-0.29
COc1ccc(NC(=O)Nc2ccc3c(c2)C(=O)N([C@H](C)CO)C[C@H](C)[C@@H](CN(C)C(=O)Nc2ccc4c(c2)OCO4)OCCCC[C@@H](C)O3)cc1	20	-0.13
COc1cc(-c2oc3cc(O)cc(O)c3c(=O)c2O[C@@H]2O[C@H](CO)[C@@H](O)[C@H](O)[C@H]2O)ccc1O[C@@H]1O[C@H](CO)[C@@H](O)[C@H](O)[C@H]1O	-6	-0.92
COC(=O)c1sccc1NC(=O)C1CCCS1 (stereo not given)	-12	.
O=C1N(CCS(=O)(=O)c2ccccc2)Cc2ccccc2[C@H]2OC(c3ccc(OCCCO)cc3)=N[C@@]12Cc1ccccc1	117*	-0.43
CC(=O)Nc1cc2c(ccc3ccccc32)oc1=O	-6	.
CCOC(=O)CSc1nc2c(sc3ccccc32)c(=O)n1Cc1ccccc1	65	.
Clc1ccc(CSc2ncccn2)cc1	94*	.
C[C@@H]1CCCCO[C@@H](CN(C)S(=O)(=O)c2ccc(Cl)cc2)[C@@H](C)CN([C@H](C)CO)C(=O)c2cc(NC(=O)c3ccccc3)ccc2O1	133*	-0.73
C[C@@H]1CN([C@@H](C)CO)C(=O)CCCn2nncc2CO[C@@H]1CN(C)Cc1ccc(-c2ccccc2)cc1	91*	-0.14
COc1cc(C)c(Br)cc1S(=O)(=O)NCCN1CCOCC1	142*	.
C[C@@H]1CCCCO[C@@H](CN(C)S(=O)(=O)c2cccs2)[C@@H](C)CN([C@H](C)CO)C(=O)c2cc(NS(=O)(=O)c3ccc(F)cc3)ccc2O1	102*	-0.23
CC(C)(C)c1cc(C(=O)N2CCN(c3ccc(C(F)(F)F)cn3)CC2)n(Cc2ccc(F)cc2)n1	14	.
C[C@@H]1CN([C@@H](C)CO)C(=O)c2cccc(NC(=O)Nc3ccccc3)c2O[C@@H]1CN(C)S(C)(=O)=O	25	0.24
COc1ccc(C2=NN(C(=O)CSCc3ccco3)C(c3cccc(OC)c3OC)C2)cc1 (stereo not given)	69	.
SMILES	ROS inducer	YB-1 expression
CCOC(=O)Cn1nc(C(F)(F)F)c(Br)c1C1CC1	-17	.
CC/C=C\C=C1\C(=O)C=CC1CCCCCCCC(=O)O (stereo not given)	87*	0.029
COc1ccc(C2NC(c3ccc(OC)cc3)C(C)C(O)(Cc3ccccc3)C2C)cc1 (stereo not given)	12	.
O=c1cc(-c2ccccc2)oc2cccc(O)c12	-1	0.99
Cc1cc(C)c2c(CC(=O)Nc3c(C(=O)c4ccccc4)oc4ccccc34)coc2c1	10	.
Cc1ccnc(N=Cc2c(C)[nH]n(-c3ccccc3)c2=O)c1	68	0.28
C[C@H](CO)N1C[C@H](C)[C@@H](CN(C)S(=O)(=O)c2ccc(Oc3ccccc3)nc2)OCc2cnnn2CCCC1=O	2	0.069
CC1(C)CC(=O)C2=C(C1)N(Cc1ccco1)C(=O)NC2(C(F)(F)F)C(F)(F)F	3	-0.25
CSCCn1c(-c2ccccc2)cc(C(=O)N2CCCC2)c1C	-2	.
COc1ccc(-c2oc3c(OC)c(OC)c(OC)c(O)c3c(=O)c2OC)cc1OC	102*	-0.35
CCC(Sc1nnc(C)n2c1cc1oc(C)cc12)C(=O)Nc1cccc(OC)c1 (stereo not given)	96*	.
Cc1ccc(-n2ncc3c2ncn2nc(Cc4ccccc4)nc32)cc1	7	.
Cc1cc(C(=O)Nc2cccc3c2O[C@@H](CN(C)Cc2ccc(Oc4ccccc4)cc2)[C@@H](C)CN([C@@H](C)CO)C3=O)n(C)n1	57	0.6
COC(=O)C(CC#Cc1ccc2c(c1)[C@]1(C(=O)N2)[C@H](c2ccccc2OCCO)N2[C@H](c3ccccc3)[C@H](c3ccccc3)OC(=O)[C@H]2[C@@H]1C(=O)NC[C@H](O)c1ccccc1)C(=O)OC	205*	-0.0048
C[C@@H]1CCCCO[C@H](CN(C)C(=O)Nc2cccc3ccccc23)[C@@H](C)CN([C@H](C)CO)C(=O)c2cc(NC(=O)C3CCCCC3)ccc2O1	22	0.011
CCc1ccc(-c2csc(Nc3ccc(S(=O)(=O)Nc4cc(OC)nc(OC)n4)cc3)n2)cc1	7	.
CCOC(=O)c1cnc2c(-c3ccccc3)cnn2c1C	45	.
N#Cc1ccc(-c2cccs2)nc1SCCOc1ccccc1	4	.
CC(NC(=O)c1cc(=O)[nH]c2ccc(Br)cc12)c1ccc2c(c1)OCCO2 (stereo not given)	-1	.
CC(NC(=O)c1ccccc1C(=O)O)C12CC3CC(CC(C3)C1)C2 (stereo not given)	4	.
COc1cccc(S(=O)(=O)N(C)C[C@@H]2Oc3ncc(C#Cc4ccc(F)cc4)cc3C(=O)N([C@H](C)CO)C[C@@H]2C)c1	103*	-0.0022
CCN(CC)c1ccc(-c2cc(C(=O)O)c3c(ccc4ccccc43)n2)cc1	440*	.
COC(=O)c1nn(-c2ccccc2)c2oc(=O)cc(C)c12	-7	.
c1ccc(CCSc2nnc3sc4ccccc4n23)cc1	9	.
